Cruzain noTriton: qHTS Assay for Promiscuous and Specific Inhibitors of Cruzain (without detergent); Cruzipain (Trypanosoma cruzi), P25779; purified cruzain, Z-FR-AMC fluorescence, no detergent; Potency, µM, for the others: max response, negative = inhibition, usual class: inhibitors; actives 2.3% (n = 200,000); AID 1476, 2009;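 further: plate controls were enzyme without inhibitor for no effect and buffer without enzyme for full effect; nearly all actives have a fitted effect of over 40% in size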
Target sequence (P25779 123-467 limits assumed): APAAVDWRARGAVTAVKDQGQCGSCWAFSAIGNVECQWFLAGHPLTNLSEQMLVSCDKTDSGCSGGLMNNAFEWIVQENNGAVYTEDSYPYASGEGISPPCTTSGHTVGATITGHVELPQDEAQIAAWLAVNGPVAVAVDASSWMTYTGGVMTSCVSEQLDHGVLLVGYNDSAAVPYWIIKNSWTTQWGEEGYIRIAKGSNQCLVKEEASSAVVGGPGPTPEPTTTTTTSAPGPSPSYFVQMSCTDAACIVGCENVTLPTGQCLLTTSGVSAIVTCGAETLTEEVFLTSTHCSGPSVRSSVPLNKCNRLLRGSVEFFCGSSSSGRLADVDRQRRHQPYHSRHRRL
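Purified cruzain at 1.5 nM, pre-incubated 15 min with compound at room temperature in 100 mM sodium acetate pH 5.5, 5 mM DTT, 0.00005% Triton X-100. Reaction started with 2 uM Z-FR-AMC; AMC fluorescence increase over 60 s gives rate.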
Cruzain inh Det: qHTS Assay for Promiscuous and Specific Inhibitors of Cruzain (with detergent) | Potency, µM, for the others: max response, negative = inhibition, most hits filed as inhibitors | AID 1478, 2009 | purified cruzain, Z-FR-AMC fluorescence, 0.01% Triton | Cruzipain (Trypanosoma cruzi), P25779 | actives 0.43% (n = 200,000);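 further: plate controls were neutral wells for no effect and buffer without enzyme for full effect; nearly all actives have a fitted effect of over 40% in size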
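Steps: dispense cruzain (1.5 nM final) in acetate buffer pH 5.5 with DTT and 0.01% Triton X-100; pin-transfer compounds; incubate 15 min RT; add Z-FR-AMC (2 uM final); read fluorescence every 30 s, using the 60 s intensity change.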
Papain counter: qHTS Assay for Inhibitors of Papain: Counterscreen for Cruzain Assay; actives 41% (n = 410); Potency, µM, without a hit: max response, negative = inhibition, hits mostly inhibitors; purified papain, Z-FR-AMC fluorescence cleavage; shares compounds with Cruzain inh Det; AID 2161, 2009;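 further: 0% = no-compound wells and -100% = no-enzyme wells; nearly all actives have a fitted effect of over 35% in size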
Numbers without * were called inactive; ? = inconclusive; . = not tested or not shown. Rows were chosen to be rich in hits. Some 2.6% of all compounds tested hit in one or more screens of this group. The call rests on the fitted dose curve; in most records, active means well fitted curve in the direction sought with a large enough effect; inconclusive means small, poorly fitted or top-dose-only effect, or another doubt; inactive means no such curve, though single readings can be large; an effect the other way counts as inactive or inconclusive. Potency means the concentration at half of the fitted maximal effect.

SMILES	Cruzain noTriton	Cruzain inh Det	Papain counter
COc1ccc(Cn2ccc3nc(C)c(C(=O)NCc4ccc(SC)cc4)cc3c2=O)cc1	-8.4%	-1.1%	.
CC(C)(C)c1ccc(-c2nc(SCC(=O)Nc3ccc(Cl)cc3)[nH]c(=O)c2C#N)cc1	-7.1%	15.8µM*	10µM*
O=C(Cc1cccs1)Nc1nc(-c2ccccc2)cs1	-0.4%	-9.6%	.
CC1Cc2cc(-c3csc(NC(=O)Cc4ccccc4)n3)ccc2N1S(C)(=O)=O (stereo not drawn)	?	5.8%	.
CC1(c2ccccc2)CC(C)(C)N2C(=O)C3(C(C#N)=C(N)Oc4cc(O)ccc43)c3cccc1c32 (stereo not drawn)	12.3%	-5.7%	.
N#Cc1nc(N2CCCCC2)nc(N2CCCCC2)n1	.	.	2.24µM*
COc1ccccc1CNC(=O)c1cnc2sc(N3CCCCC3)nn2c1=O	-0.1%	-1.2%	.
O=C(NCCc1nc2ccccc2n1CCCOc1ccc2ccccc2c1)C1CCCCC1	.	.	10µM*
COc1ccccc1NC(=O)c1ccc(NC(=O)COC(=O)C(C)C)cc1	3.0%	-3.9%	.
O=C1c2ccccc2C(=O)C12OC2c1ccc(Cl)cc1 (stereo not drawn)	2.8%	-4.2%	.
Cn1c(=O)c2sccc2n2c(CCCC(=O)Nc3ccc(Oc4ccccc4)cc3)nnc12	?	-2.2%	.
O=[N+]([O-])c1cc(S(=O)(=O)Nc2ccccc2)ccc1-n1nnc2ccccc21	?	11.2µM*	-5.1%
Cc1nnc(N2CCN(c3cccc(Cl)c3)CC2)c2c1nnn2Cc1ccc(F)cc1	-3.3%	0.7%	.
O=C(CNC(=O)C1CCCCC1)OCC(=O)c1ccc(C2CCCCC2)cc1	.	.	-3.7%
COc1ccc(C(C[N+](=O)[O-])c2c(-c3ccccc3)cc3ccccn23)c(OC)c1 (stereo not drawn)	?	-6.4%	.
CCCCCCCCCCCCCCC(C(=O)O)C(O)(CC(=O)OC)C(=O)O (stereo not drawn)	15.8%	-11.3%	.
FC(F)(F)c1ccc(-c2noc(-c3ccccc3)c2I)cc1	?	-2.9%	.
Cc1ccc(NC(=O)CN2C(=O)COc3ccc(S(=O)(=O)N4CCCCCC4)cc32)cc1Cl	-16.6%	-1.4%	.
CC(=O)Nc1ccc2c(c1)nc(CCNC(=O)c1ccccc1)n2C	-13.2%	-3.9%	.
Cc1ccc2c(c1)c1c3n2CCN(C(=O)c2ccc(C(F)(F)F)cc2)C3CCC1 (stereo not drawn)	-14.4%	1.5%	.
O=C(Nc1nnc(SCc2ccc(F)cc2)s1)c1ccco1	-17.2%	1.5%	.
Cc1cccc(-c2cc(-c3ccccc3)nc(SCC(=O)Nc3ccccc3)c2C#N)c1	12.2%	1.1%	.
CCOc1ccc(Nc2sc(C(=O)c3ccc(F)cc3)c(N)c2S(=O)(=O)c2ccc(C)cc2)cc1	-10.9%	-1.2%	.
COc1cccc(NC(=O)CSc2nc(=O)n(Cc3cccnc3)c3c2CCC3)c1	11.4%	-1.0%	.
COc1ccc(NC(=O)COC(=O)CNC(=O)c2cc(OC)c(OC)c(OC)c2)cc1	-9.6%	-5.9%	.
SMILES	Cruzain noTriton	Cruzain inh Det	Papain counter
CCc1cccc(-n2c(=O)c3cccnc3n2CC(=O)Nc2ccc(F)c(C)c2)c1	-8.2%	-13.1%	.
CC(C)CC(NC(=O)C1CCC(C)CC1)C(=O)OCC(=O)c1ccc(Cl)cc1 (stereo not drawn)	0.4%	-24.3%	.
CCOc1cc(C2Sc3ccccc3NC3=C2C(=O)c2ccccc23)ccc1O (stereo not drawn)	-4.9%	-6.3%	.
CNc1oc(Cc2ccccc2)nc1S(=O)(=O)c1ccccc1	3.16µM*	3.16µM*	28.2µM*
O=S(=O)(Nc1ccc(-c2ccc(N3CCCC3)nn2)cc1)c1ccc(Cl)cc1	?	-5.8%	.
O=C(NCCc1nc2ccccc2n1CCCOc1ccc(Cl)cc1)C1CCCCC1	15.9%	2µM*	28.2µM*
CC(C)CCNC(=O)c1ccc(Cn2c(=O)c3cccn3c3cccnc32)cc1	-16.6%	-4.3%	.
CC(C)(C)OC(=O)N1CCC(c2c(C(=O)N3CCN(c4ccccn4)CC3)cnn2-c2cccc(F)c2)CC1	-9.2%	0.0%	.
COc1ccc(OC)c(-c2cn(S(=O)(=O)c3ccccc3)nc2N)c1	-1.1%	-14.5%	.
C/C(=N/N=C1/NC(=O)CC(C(=O)O)S1)c1ccccc1 (stereo not drawn)	2.3%	-3.9%	.
CCOc1cc(/C=N/N=C(\N)c2nonc2N)cc(Br)c1OCc1cccc2ccccc12	6.31µM*	4.4%	.
O=C1/C(=C\c2ccco2)SC(=S)N1Cc1ccccc1	-16.5%	-29.1%	.
CCC(C)NC(=O)c1ccc2nc(-c3cccs3)c(-c3cccs3)nc2c1 (stereo not drawn)	.	.	-3.3%
CCN(CC)c1nc(C#N)nc(N2CCOCC2)n1	.	.	1µM*
O=C(CN1CCCN(Cc2ccccc2F)S1(=O)=O)Nc1ccc(F)c(Cl)c1	13.6%	-11.5%	.
CCc1ccccc1NC(=O)CN1C(=O)c2cccnc2Sc2ccccc21	-6.9%	1.5%	.

High-throughput results as filed in PubChem.
